Measurements from PubChem BioAssay (NCI).
About 83,000 compounds went through this panel and 20% of them were active in at least one assay; those are over-represented in the sample as a whole.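 Step 1: grow cells in 96-well plates. Step 2: add test compound at a single concentration. Step 3: incubate 48 h. Step 4: record percent growth.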 Calls of active or inactive are those of the source. The calls were made as follows: active = growth percent below 10; inactive = the rest.

Tests used:
Assay in all cases: NCI-60 one-dose screen, 48 h (100 = growth as untreated, 0 = no growth, -100 = all killed)
Conditions in all cases: 10 µM unless noted
SK-MEL-2 melanoma = system: SK-MEL-2 melanoma
EKVX NSCLC = system: EKVX NSCLC
SN12C renal = system: SN12C renal
UO-31 renal = system: UO-31 renal
TK-10 renal = system: TK-10 renal
ACHN renal = system: ACHN renal
CAKI-1 renal = system: CAKI-1 renal
CCRF-CEM leukemia = system: CCRF-CEM leukemia
SR leukemia = system: SR leukemia
RPMI-8226 leukemia = system: RPMI-8226 leukemia
OVCAR-8 ovarian = system: OVCAR-8 ovarian
OVCAR-5 ovarian = system: OVCAR-5 ovarian
OVCAR-4 ovarian = system: OVCAR-4 ovarian
SK-OV-3 ovarian = system: SK-OV-3 ovarian
IGROV1 ovarian = system: IGROV1 ovarian
OVCAR-3 ovarian = system: OVCAR-3 ovarian
NCI/ADR-RES ovarian = system: NCI/ADR-RES ovarian
MOLT-4 leukemia = system: MOLT-4 leukemia
HS 578T breast = system: HS 578T breast
A498 renal = system: A498 renal

Measured: growth

O=C(COc1cccc(/C=C2\CSc3ccccc3C2=O)c1)Nc1nccs1
inactive: SK-MEL-2 melanoma 69.3% | EKVX NSCLC 25.5% | SN12C renal 89.4% | UO-31 renal 60.1% | TK-10 renal 70% | ACHN renal 69.9% | CAKI-1 renal 78.1% | OVCAR-8 ovarian 31% | OVCAR-5 ovarian 83.8% | OVCAR-4 ovarian 78.3% | SK-OV-3 ovarian 116% | OVCAR-3 ovarian 24.4% | NCI/ADR-RES ovarian 54.8%
active: CCRF-CEM leukemia 4.26% | SR leukemia -47% | RPMI-8226 leukemia -31.2% | IGROV1 ovarian -52.2%

COc1cc(/C=C/c2cc(/C=C/c3ccc(O)c(OC)c3)n(-c3c(Cl)cccc3Cl)c(=O)n2)ccc1O
inactive: SK-MEL-2 melanoma 82.9% | EKVX NSCLC 41.4% | SN12C renal 27.8% | UO-31 renal 25.2% | TK-10 renal 86% | ACHN renal 37.8% | CAKI-1 renal 63.2% | CCRF-CEM leukemia 10.4% | OVCAR-5 ovarian 57.6% | OVCAR-4 ovarian 56.3% | SK-OV-3 ovarian 47.7% | IGROV1 ovarian 33.5% | OVCAR-3 ovarian 10.7% | HS 578T breast 36.3% | NCI/ADR-RES ovarian 55.2%
active: MOLT-4 leukemia 9.71% | RPMI-8226 leukemia 0.562% | OVCAR-8 ovarian 7.53%

CC1C(/C=N/Nc2ccccc2)C(C#N)(C#N)C1(C#N)C#N (stereo not drawn)
inactive: SK-MEL-2 melanoma 85.2% | EKVX NSCLC 71.8% | SN12C renal 86.5% | UO-31 renal 52% | TK-10 renal 130% | ACHN renal 44.4% | A498 renal 99.9% | CCRF-CEM leukemia 58% | MOLT-4 leukemia 67% | SR leukemia 46.6% | RPMI-8226 leukemia 82% | OVCAR-8 ovarian 85.6% | OVCAR-5 ovarian 87.3% | OVCAR-4 ovarian 76.1% | SK-OV-3 ovarian 95.7% | IGROV1 ovarian 56.3% | OVCAR-3 ovarian 86.2% | HS 578T breast 87.2% | NCI/ADR-RES ovarian 65.1%

Cc1cc(N2CCN(C)CC2)nc(NC2CCCC(Nc3ccnc4cc(Cl)ccc34)C2)n1 (stereo not drawn)
active: SK-MEL-2 melanoma -66.7% | SN12C renal -21% | UO-31 renal -100% | TK-10 renal -75.8% | ACHN renal -88.6% | CCRF-CEM leukemia -26% | MOLT-4 leukemia 1.05% | SR leukemia -31% | RPMI-8226 leukemia -47.8% | OVCAR-8 ovarian 5.87% | OVCAR-5 ovarian 9.67% | OVCAR-3 ovarian -18.7% | HS 578T breast -18.7%
inactive: EKVX NSCLC 34.4% | A498 renal 54.5% | OVCAR-4 ovarian 20.3% | SK-OV-3 ovarian 18.6% | IGROV1 ovarian 10.5% | NCI/ADR-RES ovarian 18.7%
